Inconclusive results are not listed. A call without a number means that no potency is given here. Active and inactive are the calls of the source. The call rests on the fitted dose curve; in most records, active means well fitted activation curve with a large enough effect; inconclusive means small, poorly fitted or top-dose-only effect; inactive means flat fitted curve, though single readings scatter.
Potency means the concentration at half of the fitted maximal effect.

The target in the test is Pyruvate kinase PKM (Homo sapiens) (UniProt P14618). Description: Confirmation Concentration-Response Assay for Activators of Human Muscle isoform 2 Pyruvate Kinase: for Probe SAR. Further: nearly all actives have a fitted effect of over 60% in size. Particulars: purified PKM2, ATP generation, Kinase-Glo luminescence; series mostly up to 57.5 µM. From the text: NIH Chemical Genomics Center [NCGC]
Chain of Pyruvate kinase PKM (Homo sapiens) (P14618 whole entry, looked up, canonical isoform): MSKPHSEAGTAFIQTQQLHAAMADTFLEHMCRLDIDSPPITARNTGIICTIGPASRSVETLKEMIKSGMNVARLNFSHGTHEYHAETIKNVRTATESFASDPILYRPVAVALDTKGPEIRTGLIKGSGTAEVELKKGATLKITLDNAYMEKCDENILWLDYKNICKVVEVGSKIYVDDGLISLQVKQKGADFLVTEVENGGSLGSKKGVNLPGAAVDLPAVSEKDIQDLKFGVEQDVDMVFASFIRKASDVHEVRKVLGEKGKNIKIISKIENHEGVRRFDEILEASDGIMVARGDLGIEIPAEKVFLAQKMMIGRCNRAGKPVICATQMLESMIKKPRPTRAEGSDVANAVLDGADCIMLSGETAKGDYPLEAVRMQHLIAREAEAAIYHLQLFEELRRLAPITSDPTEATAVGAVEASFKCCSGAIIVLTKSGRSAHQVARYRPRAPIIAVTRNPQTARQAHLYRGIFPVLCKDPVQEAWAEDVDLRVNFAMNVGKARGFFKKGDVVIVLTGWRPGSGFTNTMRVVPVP
Matthew G. Vander Heiden, M.D., Ph.D. [Harvard Medical School, 77 Avenue Louis Pasteur, Boston, MA 02115]
Human pyruvate kinase muscle 2 (hPK-M2) enzyme was supplied as a highly purified (>95% pure) preparation from Harvard Medical School and assayed for its ability to generate ATP from ADP using phosphoenolpyruvate (PEP) as a substrate. ATP generation was detected in a coupled reaction by luciferase-mediated luminescence, an ATP-dependent process. […] The enzyme was assayed at an intermediate level of activity to screen for both inhibitors and activators.
NCGC Assay Protocol Summary:
Three uL of substrate mix (at r.t.) in assay buffer (50 mM Imidazole pH7.2, 50 mM KCl, 7 mM MgCl2, 0.01% Tween 20, 0.05% BSA) was dispensed into white solid bottom 1,536 well microtiter plates so that the final concentrations of substrates in the assay were 0.1 mM ADP and 0.5 mM PEP. 23 nL of compound were delivered by a pin tool and 1 uL of enzyme mix (final concentration of 0.1 nM) in assay buffer (4 degree Celsius) was added. Plates were incubated at room temperature for 1 hour. Two uL of detection mix (Kinase-Glo, Promega; at 4 degree Celsius protected from light) was added and luminescence read by a ViewLux (Perkin Elmer) at 1 second exposure/plate. Data were normalized to the uninhibited (column 3) and AC100 inhibition (no enzyme in column 2). To monitor activation, the first column contained a titration of the activator, NCGC00031955-03 (16-point 1:2 dilutions in duplicate starting at 57 uM) and the first 16 rows of column 4 contained 57 uM of NCGC00031955-03.
Background: In Kinase-Glo more light means more ATP remaining.
Take `O=C1CCc2cc(S(=O)(=O)Nc3ccc4c(c3)OCCO4)ccc2N1`: the Potency was 20600 nM (active).

For the compound `Cc1ccc(NS(=O)(=O)c2ccc3c(c2)CCC(=O)N3)cc1`, the Potency was 5800 nM (active).

Consider `COc1cc(F)c(S(=O)(=O)N2CCCN(S(=O)(=O)c3ccc(NC(C)=O)cc3)CC2)c(F)c1`, for which the Potency is 16300 nM (active).

Turning to `Cc1ccc(-c2nc3ccccn3c2Nc2ccc(F)cc2)o1`, the Potency result is “inactive”.

Regarding `Nc1ccccc1OC1=NS(=O)(=O)c2ccccc21`, the Potency entry is “inactive”.

With `COC(=O)c1ccccc1S(=O)(=O)Nc1cc(=O)c2ccccc2[nH]1`, the Potency entry was “inactive”.

As to `CC(=O)Nc1cccc(S(=O)(=O)N2CCCN(S(=O)(=O)c3ccc4c(c3)OCCO4)CC2)c1`, the Potency is 1300 nM (active).

Take `Cc1cccc(NS(=O)(=O)c2ccc3c(c2)CCC(=O)N3)c1`: the Potency is 1830 nM (active).

With `Cc1ccccc1NS(=O)(=O)c1ccc2c(c1)CCC(=O)N2`, the Potency was 11600 nM (active).

`Cc1ccccc1Nc1c(-c2ccc(Cl)s2)nc2ccccn12`: the Potency result was “inactive”.

Take `COc1cccc(Cn2ncc3c4sc(S(C)=O)cc4n(C)c3c2=O)c1` (stereo not given): the Potency was 73 nM (active).

As for `O=C1c2ccccc2C(=O)N1c1ccccn1`, the Potency entry is “inactive”.

Turning to `O=S1(=O)N=C(Oc2ccc(-c3ccccc3)cc2)c2ccccc21`, the Potency entry is “inactive”.

As to `O=S1(=O)N=C(Oc2cccc(C(F)(F)F)c2)c2ccccc21`, the Potency result is “inactive”.

For `O=C1CCc2cc(S(=O)(=O)Nc3ccc(Cl)cc3)ccc2N1`, the Potency was 2060 nM (active).

For the compound `Cc1ccc(NS(=O)(=O)c2ccc(N3CCCC3=O)cc2)cc1C`, the Potency entry was “inactive”.

Consider `Cc1ccn2c(NC3CCCCC3)c(-c3ccc(C)o3)nc2c1`, for which the Potency result is “inactive”.

As to `Cc1ccc(NS(=O)(=O)c2ccc3c(c2)n(C)c(=O)n3C)cc1C`, the Potency was 1460 nM (active).

As for `Nc1ccc(S(=O)(=O)N2CCN(S(=O)(=O)c3ccc4c(c3)OCCO4)CC2)cc1`, the Potency is 366 nM (active).

In the case of `CCCCN1C(=O)c2ccccc2C1=O`, the Potency entry was “inactive”.

For `O=C1NS(=O)(=O)c2ccccc21`, the Potency result was “inactive”.

Regarding `CNc1cccc(S(=O)(=O)N2CCCN(S(=O)(=O)c3ccc4c(c3)OCCO4)CC2)c1`, the Potency is 103 nM (active).

As to `Nc1cccc(S(=O)(=O)N2CCN(S(=O)(=O)c3c(F)cccc3F)CC2)c1`, the Potency is 130 nM (active).

For `COc1cccc(N2C(=O)c3ccccc3C2=O)n1`, the Potency entry was “inactive”.

For `COc1cc(F)c(S(=O)(=O)N2CCN(S(=O)(=O)c3cccc(NC(C)=O)c3)CC2)c(F)c1`, the Potency is 3260 nM (active).

In the case of `Cc1ccc(NS(=O)(=O)c2ccc3ccccc3c2)cc1C`, the Potency was 41100 nM (active).

Turning to `Cc1ccc(Nc2c(-c3ccc(C)o3)nc3cccc(C)n23)cc1`, the Potency entry was “inactive”.

Take `Cc1ccc(Nc2c(-c3ccc(C)o3)nc3ccccn23)cc1`: the Potency entry was “inactive”.

`O=C1c2ccccc2C(=O)N1c1ccc(O)cc1`: the Potency result was “inactive”.

As for `Cc1ccccc1Nc1c(-c2ccccc2)nc2cccc(C)n12`, the Potency entry is “inactive”.

As to `Cc1ccc(NS(=O)(=O)c2cc3c(cc2N(C)C)NC(=O)CC3)cc1C`, the Potency was 366 nM (active).

Regarding `Cc1ccc(NS(=O)(=O)c2ccc(F)cc2)cc1C`, the Potency is 25900 nM (active).

For the compound `Cc1ccc2nc(-c3ccc(C)o3)c(Nc3ccccc3)n2c1`, the Potency entry is “inactive”.

With `Cc1ccc(-c2nc3ccccn3c2Nc2ccccc2C)o1`, the Potency result is “inactive”.

Regarding `COc1cc(F)c(S(=O)(=O)N2CCCN(S(=O)(=O)c3cccc(NC(C)=O)c3)CC2)c(F)c1`, the Potency is 2910 nM (active).

Take `O=C1c2ccccc2C(=O)N1c1cccc2ccncc12`: the Potency entry is “inactive”.

For the compound `O=C1c2ccccc2C(=O)N1c1cccc2cnccc12`, the Potency result was “inactive”.

In the case of `Cn1c2cc(S(C)=O)sc2c2cnn(Cc3cccc(O)c3)c(=O)c21` (stereo not given), the Potency was 130 nM (active).

`COc1cc(F)c(S(=O)(=O)N2CCCN(S(=O)(=O)c3ccc4c(c3)OCCO4)CC2)c(F)c1`: the Potency was 58 nM (active).

For the compound `Cc1ccc(OC2=NS(=O)(=O)c3ccccc32)cc1`, the Potency result is “inactive”.

Values taken from PubChem BioAssay AID2533 (National Center for Advancing Translational Sciences (NCATS), 2010).
